# Laboratory results published in the supplement of paper PMC11732987, “Enantioselective OTUD7B fragment discovery through chemoproteomics screening and high-throughput optimisation” (Communications Chemistry, 2025).
# Values without a mark were called inactive.
# Tests used:
# Assay in all cases: log2 ratio of Biotin-Ahx-Ub-VS probe labelling (fragment/DMSO); higher = less target engagement (more negative = stronger competition), active = hit call of the paper (q ≤ 0.05, log2 ratio ≤ -1)
# Conditions in all cases: compound concentration: 200 uM; treatment time: 3 h
# ALG13 = target: T1, ALG13 (UniProt Q9NP73)
# T1 sequence (whole entry): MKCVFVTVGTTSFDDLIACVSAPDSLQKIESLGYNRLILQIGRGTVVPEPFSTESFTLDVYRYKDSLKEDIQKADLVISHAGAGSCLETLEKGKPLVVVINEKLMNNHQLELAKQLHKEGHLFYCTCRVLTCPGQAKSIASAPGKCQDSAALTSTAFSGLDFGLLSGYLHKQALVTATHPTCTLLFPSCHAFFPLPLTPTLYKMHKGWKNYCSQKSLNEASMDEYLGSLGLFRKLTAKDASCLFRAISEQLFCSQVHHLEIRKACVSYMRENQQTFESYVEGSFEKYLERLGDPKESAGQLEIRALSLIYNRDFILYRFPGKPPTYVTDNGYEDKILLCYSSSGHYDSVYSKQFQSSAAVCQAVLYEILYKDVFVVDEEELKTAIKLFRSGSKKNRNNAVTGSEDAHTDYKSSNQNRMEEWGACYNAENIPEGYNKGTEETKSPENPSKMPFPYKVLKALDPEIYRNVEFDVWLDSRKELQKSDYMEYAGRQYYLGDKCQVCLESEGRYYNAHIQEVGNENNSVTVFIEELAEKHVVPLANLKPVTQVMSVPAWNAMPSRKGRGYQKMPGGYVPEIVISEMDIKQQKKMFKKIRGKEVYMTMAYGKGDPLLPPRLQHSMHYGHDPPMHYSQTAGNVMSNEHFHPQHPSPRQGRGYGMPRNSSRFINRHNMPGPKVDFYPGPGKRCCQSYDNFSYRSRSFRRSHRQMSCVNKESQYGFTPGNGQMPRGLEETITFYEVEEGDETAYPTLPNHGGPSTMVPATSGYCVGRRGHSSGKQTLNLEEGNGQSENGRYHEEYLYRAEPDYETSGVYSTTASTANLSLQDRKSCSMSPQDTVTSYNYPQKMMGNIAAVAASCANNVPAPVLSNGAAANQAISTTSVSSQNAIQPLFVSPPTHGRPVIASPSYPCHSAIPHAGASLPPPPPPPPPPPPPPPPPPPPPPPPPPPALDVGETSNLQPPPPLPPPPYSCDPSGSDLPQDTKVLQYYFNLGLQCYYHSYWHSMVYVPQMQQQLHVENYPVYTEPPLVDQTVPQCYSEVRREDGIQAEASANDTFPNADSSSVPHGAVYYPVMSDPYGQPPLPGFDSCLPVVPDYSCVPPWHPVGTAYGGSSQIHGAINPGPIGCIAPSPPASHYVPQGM
# Outline: (§1)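 Each value is an average log2 ratio of fragment to vehicle, tested by unpaired t-test. The underlying Spectronaut label-free quantities were global-median-normalised, and only proteins with ≥2 unique peptides were included. Triplicate HEK293T lysate samples (495 µg) were exposed to fragment at 200 µM or vehicle for 3 h, then to Biotin-Ahx-Ub-VS at 0.5 µM final for 1 h, before NeutrAvidin enrichment of labelled DUBs, LysC and trypsin digestion, and diaPASEF LC-MS/MS.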
# ATXN3 = ATXN3 (UniProt P54252)
# Outline: as §1
# BAP1 = target: T2, BAP1 (UniProt Q92560)
# T2 sequence (whole entry): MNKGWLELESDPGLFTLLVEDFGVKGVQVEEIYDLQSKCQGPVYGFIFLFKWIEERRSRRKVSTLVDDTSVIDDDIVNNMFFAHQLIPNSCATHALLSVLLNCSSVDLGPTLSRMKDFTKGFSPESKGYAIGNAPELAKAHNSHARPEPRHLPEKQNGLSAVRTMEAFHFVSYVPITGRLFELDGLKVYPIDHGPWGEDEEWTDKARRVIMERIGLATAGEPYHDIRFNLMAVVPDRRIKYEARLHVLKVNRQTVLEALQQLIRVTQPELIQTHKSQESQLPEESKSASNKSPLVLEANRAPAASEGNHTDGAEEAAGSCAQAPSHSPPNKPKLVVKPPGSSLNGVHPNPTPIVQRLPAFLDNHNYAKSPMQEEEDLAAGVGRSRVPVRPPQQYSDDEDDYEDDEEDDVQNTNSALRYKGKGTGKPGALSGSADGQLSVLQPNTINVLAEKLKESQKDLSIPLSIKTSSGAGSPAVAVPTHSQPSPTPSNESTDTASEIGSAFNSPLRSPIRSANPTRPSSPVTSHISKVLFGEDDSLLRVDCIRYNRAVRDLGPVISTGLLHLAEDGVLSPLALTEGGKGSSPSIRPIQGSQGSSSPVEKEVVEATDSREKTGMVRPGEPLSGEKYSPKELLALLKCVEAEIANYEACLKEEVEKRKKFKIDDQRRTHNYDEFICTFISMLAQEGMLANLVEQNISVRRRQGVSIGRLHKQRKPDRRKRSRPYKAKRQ
# Outline: as §1
# EIF3F = EIF3F (UniProt O00303)
# Outline: as §1
# EIF3H = EIF3H (UniProt O15372)
# Outline: as §1
# FAM105A = target: T3, FAM105A (UniProt Q9NUU6)
# T3 sequence (whole entry): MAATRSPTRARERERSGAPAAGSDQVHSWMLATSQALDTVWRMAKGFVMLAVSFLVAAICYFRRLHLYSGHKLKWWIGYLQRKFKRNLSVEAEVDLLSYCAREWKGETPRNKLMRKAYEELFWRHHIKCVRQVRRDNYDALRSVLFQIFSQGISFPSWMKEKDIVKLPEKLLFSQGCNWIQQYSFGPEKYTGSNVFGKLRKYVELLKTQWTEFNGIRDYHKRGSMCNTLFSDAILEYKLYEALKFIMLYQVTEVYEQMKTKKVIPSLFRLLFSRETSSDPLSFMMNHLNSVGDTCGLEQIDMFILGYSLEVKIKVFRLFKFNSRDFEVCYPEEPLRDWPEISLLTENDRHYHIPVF
# Outline: as §1
# OTUB1 = OTUB1 (UniProt Q96FW1)
# Outline: as §1
# OTUD4 = target: T4, OTUD4 (UniProt Q01804)
# T4 sequence (whole entry): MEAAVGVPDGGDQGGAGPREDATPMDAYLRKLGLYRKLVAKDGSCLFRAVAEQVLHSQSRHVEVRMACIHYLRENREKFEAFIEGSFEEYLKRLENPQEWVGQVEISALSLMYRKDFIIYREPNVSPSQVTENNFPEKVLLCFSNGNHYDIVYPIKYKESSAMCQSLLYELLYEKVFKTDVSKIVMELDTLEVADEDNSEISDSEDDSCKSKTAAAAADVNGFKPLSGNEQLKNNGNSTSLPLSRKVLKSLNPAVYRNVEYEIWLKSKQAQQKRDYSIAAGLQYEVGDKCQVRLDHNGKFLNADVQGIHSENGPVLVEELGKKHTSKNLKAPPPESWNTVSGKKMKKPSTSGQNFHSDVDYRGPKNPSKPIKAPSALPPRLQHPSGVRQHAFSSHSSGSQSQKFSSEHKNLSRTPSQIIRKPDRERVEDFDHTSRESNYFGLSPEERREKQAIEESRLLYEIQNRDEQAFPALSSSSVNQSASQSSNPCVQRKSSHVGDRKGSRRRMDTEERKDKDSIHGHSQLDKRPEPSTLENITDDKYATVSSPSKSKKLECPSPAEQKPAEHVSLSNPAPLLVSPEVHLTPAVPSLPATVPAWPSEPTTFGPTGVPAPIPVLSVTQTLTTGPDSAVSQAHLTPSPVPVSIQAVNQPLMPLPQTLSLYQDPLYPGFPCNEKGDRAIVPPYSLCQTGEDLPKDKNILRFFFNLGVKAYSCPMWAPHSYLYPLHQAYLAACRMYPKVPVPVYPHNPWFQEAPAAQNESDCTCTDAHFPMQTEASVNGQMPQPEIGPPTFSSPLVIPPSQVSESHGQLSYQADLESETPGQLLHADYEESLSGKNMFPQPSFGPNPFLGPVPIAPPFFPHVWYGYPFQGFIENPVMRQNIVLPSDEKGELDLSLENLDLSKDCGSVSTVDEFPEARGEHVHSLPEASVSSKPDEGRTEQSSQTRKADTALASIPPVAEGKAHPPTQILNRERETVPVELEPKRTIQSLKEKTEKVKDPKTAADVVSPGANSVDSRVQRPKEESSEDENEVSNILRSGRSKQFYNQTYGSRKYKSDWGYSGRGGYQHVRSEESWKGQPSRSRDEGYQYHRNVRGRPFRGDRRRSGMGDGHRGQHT
# Outline: as §1
# OTUD5 = target: T5, OTUD5 (UniProt Q96G74)
# T5 sequence (whole entry): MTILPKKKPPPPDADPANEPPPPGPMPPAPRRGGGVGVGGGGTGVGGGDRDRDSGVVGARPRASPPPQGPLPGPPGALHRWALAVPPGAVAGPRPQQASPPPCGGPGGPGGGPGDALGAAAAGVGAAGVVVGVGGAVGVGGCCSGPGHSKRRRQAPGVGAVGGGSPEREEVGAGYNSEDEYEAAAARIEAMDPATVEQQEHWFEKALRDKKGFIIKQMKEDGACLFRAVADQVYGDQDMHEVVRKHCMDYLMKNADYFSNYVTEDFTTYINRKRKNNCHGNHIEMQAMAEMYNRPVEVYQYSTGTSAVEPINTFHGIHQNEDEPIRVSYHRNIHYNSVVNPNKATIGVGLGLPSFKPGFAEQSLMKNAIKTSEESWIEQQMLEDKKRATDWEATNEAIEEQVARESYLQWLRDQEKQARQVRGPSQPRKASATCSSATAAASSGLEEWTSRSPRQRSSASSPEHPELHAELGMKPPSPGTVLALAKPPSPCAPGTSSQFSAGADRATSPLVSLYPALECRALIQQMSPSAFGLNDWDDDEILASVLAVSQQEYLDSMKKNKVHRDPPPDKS
# Outline: as §1
# Chain of EIF3F (O00303 whole entry): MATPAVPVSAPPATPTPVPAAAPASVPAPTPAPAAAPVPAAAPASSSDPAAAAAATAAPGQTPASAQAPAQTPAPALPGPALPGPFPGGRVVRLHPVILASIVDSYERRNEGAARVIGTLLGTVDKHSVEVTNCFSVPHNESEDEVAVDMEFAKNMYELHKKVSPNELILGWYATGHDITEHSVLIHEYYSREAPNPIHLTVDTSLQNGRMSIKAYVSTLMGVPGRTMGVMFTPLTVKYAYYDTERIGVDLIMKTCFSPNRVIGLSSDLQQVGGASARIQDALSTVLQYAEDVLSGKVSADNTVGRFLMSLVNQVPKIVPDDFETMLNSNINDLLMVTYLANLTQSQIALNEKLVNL
# Chain of EIF3H (O15372 whole entry): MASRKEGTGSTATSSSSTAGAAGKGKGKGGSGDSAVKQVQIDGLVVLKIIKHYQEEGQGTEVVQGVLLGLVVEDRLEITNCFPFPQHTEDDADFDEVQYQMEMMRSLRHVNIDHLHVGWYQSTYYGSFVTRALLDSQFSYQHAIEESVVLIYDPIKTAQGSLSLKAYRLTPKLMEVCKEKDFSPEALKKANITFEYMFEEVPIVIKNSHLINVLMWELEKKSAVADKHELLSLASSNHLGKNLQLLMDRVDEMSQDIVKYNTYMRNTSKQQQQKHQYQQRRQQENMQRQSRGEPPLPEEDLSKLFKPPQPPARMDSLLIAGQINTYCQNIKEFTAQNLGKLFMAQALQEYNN
# Chain of ATXN3 (P54252 whole entry): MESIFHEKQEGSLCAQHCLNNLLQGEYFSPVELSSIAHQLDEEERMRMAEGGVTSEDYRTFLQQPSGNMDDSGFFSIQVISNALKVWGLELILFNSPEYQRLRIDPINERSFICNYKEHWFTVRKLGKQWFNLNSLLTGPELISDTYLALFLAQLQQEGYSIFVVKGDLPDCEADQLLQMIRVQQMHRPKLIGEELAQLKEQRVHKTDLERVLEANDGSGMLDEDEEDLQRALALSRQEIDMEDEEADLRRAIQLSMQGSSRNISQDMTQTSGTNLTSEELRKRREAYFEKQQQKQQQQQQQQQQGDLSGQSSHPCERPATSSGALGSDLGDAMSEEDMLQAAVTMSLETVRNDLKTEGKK
# Chain of OTUB1 (Q96FW1 whole entry): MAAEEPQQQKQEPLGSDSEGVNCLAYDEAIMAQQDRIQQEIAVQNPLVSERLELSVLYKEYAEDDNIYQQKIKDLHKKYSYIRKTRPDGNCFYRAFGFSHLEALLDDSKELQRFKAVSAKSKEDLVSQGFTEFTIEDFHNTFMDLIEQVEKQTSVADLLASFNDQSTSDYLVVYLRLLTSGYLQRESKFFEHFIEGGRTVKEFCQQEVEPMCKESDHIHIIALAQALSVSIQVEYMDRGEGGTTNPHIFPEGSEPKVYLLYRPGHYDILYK
smiles,measurement,setting,value
O=C(CCl)N1CCN(C(=O)N2CCCCC2)CC1,log2 ratio of Biotin-Ahx-Ub-VS probe labelling,ALG13,-1.37 (active)
same,log2 ratio of Biotin-Ahx-Ub-VS probe labelling,ATXN3,-1.81 (active)
same,log2 ratio of Biotin-Ahx-Ub-VS probe labelling,BAP1,-1.46 (active)
same,log2 ratio of Biotin-Ahx-Ub-VS probe labelling,EIF3F,-0.507
same,log2 ratio of Biotin-Ahx-Ub-VS probe labelling,EIF3H,0.266
same,log2 ratio of Biotin-Ahx-Ub-VS probe labelling,FAM105A,-0.215
same,log2 ratio of Biotin-Ahx-Ub-VS probe labelling,OTUB1,-0.524
same,log2 ratio of Biotin-Ahx-Ub-VS probe labelling,OTUD4,-0.638
same,log2 ratio of Biotin-Ahx-Ub-VS probe labelling,OTUD5,-1.13 (active)
